This is one part of a sample in which hits are shown more often than they occur.
nsP2pro primary: CHIKV nsP2 protease inhibition, primary qHTS. Q8JUX6. Potency, µM (highest dose often 24.9 µM), inactives show top-dose activity change, negative = inhibition, most hits filed as inhibitors. FRET peptide cleavage, nsP2pro, fluorescence 1 h. actives 1.1% (n = 31,000). AID 1964107; also: nearly all actives have a fitted effect of over 60% in size
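FRET cleavage of 2.5 uM peptide 2 by 150 nM CHIKV protease domain at pH 8.0 (Tris, Tween 20). Compounds at 7 concentrations (up to 25 uM) preincubated 15 min. Fluorescence read after 1 h at room temperature.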
CHIKV nsP2 cell: secondary cell-based test for CHIKV nsP2 protease inhibitors; AID 1964100; actives 10% (n = 450); shares compounds with nsP2pro primary; Potency, µM (highest dose often 51.1 µM), without a hit: at the highest dose activity change, negative = inhibition, actives largely listed as inhibitors; cell-based CHIKV nsP2 protease reporter assay; also: nearly all actives have a fitted effect of over 70% in size
NSP2 full ctr: inhibits full-length CHIKV NSP2 enzyme; shares compounds with nsP2pro primary; Full-length CHIKV NSP2 protease enzymatic counterscreen; Potency, µM (top dose mostly 50.7 µM), for inactives: at the highest dose activity change, negative = inhibition, actives largely listed as inhibitors; actives 39% (n = 410); also: nearly all actives have a fitted effect of over 65% in size
Furin counterscr: human furin inhibition, counterscreen for nsP2pro inhibitors; shares compounds with nsP2pro primary; Recombinant human furin enzymatic counterscreen, fluorogenic substrate; Potency, µM (titrated, usually from 50.6 µM), inactives show at the top dose activity change, negative = inhibition, actives largely listed as inhibitors; actives 6% (n = 410)
NS23 peptide cs: nsP2pro inhibition on native NS2/3 peptide substrate; shares compounds with nsP2pro primary; Purified CHIKV nsP2 protease, endogenous NS2/3 peptide cleavage; Potency, µM (titrated, usually from 51 µM), without a hit: at the highest dose activity change, negative = inhibition, most hits filed as inhibitors; actives 34% (n = 410); also: nearly all actives have a fitted effect of over 55% in size
Papain cs: inhibits papain in a CHIKV nsP2 protease selectivity counterscreen. AID 1964104. Potency, µM (titrated, usually from 51 µM), for the others: top-dose activity change, negative = inhibition, usual class: inhibitors. shares compounds with nsP2pro primary. actives 5% (n = 410). purified papain protease activity, enzymatic inhibition
nsP2pro conf qHTS: CHIKV nsP2 protease inhibition, confirmatory qHTS; actives 43% (n = 410); Potency, µM (highest dose often 25.5 µM), for inactives: top-dose activity change, negative = inhibition, actives largely listed as inhibitors; CHIKV nsP2 protease enzymatic activity, qHTS; shares compounds with nsP2pro primary; also: nearly all actives have a fitted effect of over 75% in size
HCV NS3 4A cs: selectivity counter-screen for CHIKV nsP2 protease inhibitors: HCV NS3/4A; Potency, µM (doses to about 50.9 µM), usual class: inhibitors; shares compounds with nsP2pro primary; AID 1964106; actives 20% (n = 410); HCV NS3/4A protease biochemical counterscreen; also: nearly all actives have a fitted effect of over 55% in size
An asterisk follows results filed as active; i = inactive; ? = inconclusive; ! = not active in a repeat; [ ] = another dose, or the depositor's remark. Calls follow the shape of the full dose curve. % is scaled to controls: 0 for no effect and ±100 for the full control effect; potency is read from the fitted curve at half-maximal effect.

SMILES	nsP2pro primary	others
Cc1nc(N)sc1-c1ccnc(Nc2ccc(N3CCOCC3)cc2)n1	-5%
CNC(=O)c1ccc2c(c1)CCO[C@H]2CCN1CCN(c2ccc(OC)cc2)CC1	-7%
COCc1cccc(-c2n[nH]c3c2CC(=O)N(CCc2ccncc2)C3)c1	i
CCOC(=O)c1noc2ncn(Cc3cccc(C#N)c3)c(=O)c12	-13%
Brc1ccc(CN2CCc3nc(Nc4ccccc4)ncc3C2)s1	?	CHIKV nsP2 cell=35%;NSP2 full ctr=3%;Furin counterscr=-10%;NS23 peptide cs=2%;Papain cs=-14%;nsP2pro conf qHTS=-5%;HCV NS3 4A cs=i
COCCOc1ccc(-c2noc([C@@H]3CCCN3C3CCCCC3)n2)cn1	i
CCOC(=O)N1CCc2c(sc(NCc3cccs3)c2C(=O)Nc2cc(OC)ccc2OC)C1	11µM*
FC(F)(F)c1cccc(-c2nc(NCc3ccc(-c4ccnc(C(F)(F)F)c4)cc3)c3ccccc3n2)c1	-4%
Cc1ccc(S(=O)(=O)Nc2cc([N+](=O)[O-])ccc2C(=O)Nc2nc(-c3ccccc3)cs2)cc1	i
CCOC(=O)c1c2c3c(cccc3[nH]c1=O)C(=O)c1ccccc1-2	?	CHIKV nsP2 cell=6%;NSP2 full ctr=4%;Furin counterscr=-4%;NS23 peptide cs=i;Papain cs=-15%;nsP2pro conf qHTS=7%;HCV NS3 4A cs=i
Cc1c(P(=S)(c2ccccc2)c2ccccc2)c2ccccc2n1CCCc1ccccc1	-6%
COc1ccccc1CNC(=O)[C@@H]1OCCN(C2CC2)[C@H]1c1ccccc1	i
CC(=O)OC1C(O)C2C(C)C3=CC(=O)OC3(O)CC2C2(C)CCCC(C)(CO)C12 (stereo not given)	-3%[10 µM]
Cc1ccc(CNC(=O)c2cc3sccc3n2Cc2ccc(F)cc2)cc1	14%
Cc1ccc(CNC(=O)c2nc(SCc3ccc(F)cc3)ncc2Cl)cc1	-3%
C1Cc2[nH]nc(-c3nn[nH]n3)c2C1	8.8µM*	CHIKV nsP2 cell=-7%;NSP2 full ctr=9.2µM*;Furin counterscr=?;NS23 peptide cs=?;Papain cs=-29%;nsP2pro conf qHTS=6.3µM*;HCV NS3 4A cs=i
O=C1Cc2ccccc2N1	4%
C=C1C(=O)O[C@@H]2C[C@@H](C)[C@]34C[C@]5(C(=O)O[C@H]6CC(C)=C([C@H](C)CCCO)[C@H](OC(=O)C(C)CC)[C@H]65)[C@@H](C(C)=C3C[C@@H]12)[C@H]4OC(C)=O (stereo not given in full)	13%[10 µM]
CN1CCCC2(C1)CN(C)c1ccc(C(=O)NCC3CCCCC3)cc12 (stereo not given)	i
C[C@H](O)c1c(-c2ccc(F)cc2)noc1C(=O)N1CCCC1	0%[39.2 µM]
CCOC(=O)c1ccc(NC(=O)CN2CCCCC2)cc1	9%
O=C(Nc1nc2c(s1)CCCCCC2)Nc1ccc(F)cc1F	-13%
CC(C)(C)OC(=O)N1CCN(c2ccc(NCc3cc(-c4ccc(C#N)cc4)co3)cc2)CC1	i
CC(C)(C)OC(=O)N1CCN(c2ccc(NCc3ccc(-c4cc(C(F)(F)F)cc(C(F)(F)F)c4)o3)cc2)CC1	2%
OC[C@H]1O[C@@H](OC/C=C/c2ccc(O)cc2)[C@H](O)[C@@H](O)[C@@H]1O	16%
CC1=CC(=O)C[C@H]2[C@@H]1CC[C@@H](C)[C@]21CO[C@H](c2ccoc2)C1=O	?	CHIKV nsP2 cell=1%[33.5 µM];NSP2 full ctr=-21%[33.5 µM];Furin counterscr=6%[33.5 µM];NS23 peptide cs=i;Papain cs=-5%[33.5 µM];nsP2pro conf qHTS=10%[16.7 µM];HCV NS3 4A cs=i
CCCS(=O)(=O)c1nc(NC2CC2)cc(-c2ccc3c(ccn3C3CC(C)(C)NC(C)(C)C3)c2)n1	17%[10 µM]
CN(C)C(=S)SSC(=S)N(C)C	2.8µM*	CHIKV nsP2 cell=25µM*;NSP2 full ctr=9.2µM*;Furin counterscr=-11%;NS23 peptide cs=9.2µM*;Papain cs=-11%;nsP2pro conf qHTS=1.6µM*;HCV NS3 4A cs=i
